# Screens: PubChem BioAssay, National Center for Advancing Translational Sciences (NCATS)
# An excerpt weighted towards active compounds, which were near 1% of everything screened.
# FBPA coupling cs: coupling enzyme interference in Giardia aldolase counter-screen. activity change, negative = inhibition, % at 58.2 µM, hits read low. 290,000 tested, 0.67% active. coupling enzyme system counterscreen, AmpLite Red fluorescence; in the data active = activity change below about -30%
#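 First, compound is pin-transferred into glyceraldehyde-3-phosphate coupling-enzyme reagent at 57.5 uM final and held 10 min at RT. Next, substrate, coupling system and AmpLite Red are added. After 20 min RT, fluorescence (525/598 nm) is read.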
# TSHR antagonist: antagonists of human thyroid stimulating hormone receptor. P16473. TSHR-expressing cells, TSH-stimulated cAMP HTRF, 2 h; hits give low values. 330,000 tested, 0.2% active. activity change, negative = inhibition, % at 11.5 µM;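 active = activity change below a set negative limit, meaning inhibition stronger than a set level, cut at about -70% in these data; inconclusive = activity change between two set negative limits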
# Target sequence (P16473 whole entry, looked up): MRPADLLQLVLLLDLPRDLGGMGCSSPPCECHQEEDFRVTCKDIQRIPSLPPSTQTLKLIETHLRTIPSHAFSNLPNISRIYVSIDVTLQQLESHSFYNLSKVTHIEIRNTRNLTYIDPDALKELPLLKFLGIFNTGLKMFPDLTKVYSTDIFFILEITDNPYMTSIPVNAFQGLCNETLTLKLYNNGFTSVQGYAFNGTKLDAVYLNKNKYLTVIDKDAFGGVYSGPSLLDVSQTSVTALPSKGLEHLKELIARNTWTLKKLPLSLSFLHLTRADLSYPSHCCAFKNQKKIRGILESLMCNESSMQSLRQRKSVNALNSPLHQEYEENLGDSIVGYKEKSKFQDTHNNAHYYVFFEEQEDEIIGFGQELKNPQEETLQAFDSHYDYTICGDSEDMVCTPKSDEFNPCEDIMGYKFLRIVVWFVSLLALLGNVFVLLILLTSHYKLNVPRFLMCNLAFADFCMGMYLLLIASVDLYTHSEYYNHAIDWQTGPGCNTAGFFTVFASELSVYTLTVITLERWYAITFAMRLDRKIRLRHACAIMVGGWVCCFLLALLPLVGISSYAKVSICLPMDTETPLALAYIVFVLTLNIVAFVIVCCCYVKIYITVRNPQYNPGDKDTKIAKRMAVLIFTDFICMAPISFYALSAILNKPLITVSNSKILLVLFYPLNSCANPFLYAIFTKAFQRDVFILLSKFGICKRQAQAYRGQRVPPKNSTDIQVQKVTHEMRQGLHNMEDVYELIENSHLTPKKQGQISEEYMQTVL
#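 Competitive HTRF cAMP read-out (cryptate anti-cAMP antibody, cAMP-d2; 30 min, room temperature) in freshly harvested TSHR cells. Compounds added before TSH at EC80 (4nM final), followed by 2 hours' incubation at 37 deg C.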
# TCR act: activators of T cell receptors; primary human leukocytes, anti-CD3, IL-2 HTRF, 48 h; Potency, µM (series often up to 9.22 µM), usual class: activators; 330,000 tested, under 10 active; AID 504894
#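 48 hr co-incubation of compounds, a-CD3 beads and primary human leukocytes; IL-2 quantified homogeneously by HTRF with anti-IL-2 K and d2 conjugates.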
# TRb SRC2 PPI: TRbeta-SRC2 interaction inhibition; AID 1469; Potency, µM (top dose mostly 106 µM), hits mostly inhibitors; TRbeta-SRC2 peptide binding, fluorescence polarization; receptor liganded with 1 µM T3; 280,000 tested, 0.065% active; note: nearly all actives have a fitted effect of over 50% in size
#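 Each compound concentration gave % activity, normalized to unbound and bound Texas Red SRC2 controls, from polarization read after 5 hr ambient incubation with T3-loaded human TRb LBD.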
# TR SRC2 fluor cs: Texas Red fluorescence interference in TRb-SRC2 counter-screen | TRb/SRC2 Texas Red total fluorescence interference | Potency, µM (highest dose often 106 µM) | 280,000 tested, 0.29% active; active = well fitted curve in either direction with a large enough effect; inconclusive = small, poorly fitted or top-dose-only effect
#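 Human TRb ligand-binding domain at 0.6 uM with 20 nM Texas Red SRC2 peptide in Tris buffer containing 1 uM T3 and 5% DMSO, incubated with compound 5 h at ambient temperature. Total fluorescence (555/632 nm) calculated as parallel + 2 × perpendicular.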
# NPSR antagonist: antagonists of human neuropeptide S receptor cAMP signaling; CHO-NPSR cells, cAMP TR-FRET, antagonist mode; Potency, µM (titrated, usually from 38.3 µM), usual class: inhibitors; 220,000 tested, 1% active; AID 1461; note: nearly all actives have a fitted effect of over 50% in size
# Numbers stand for hits; n = inactive; u = inconclusive; x = not tested or not shown; ! = not active in a repeat; [ ] = dose if it differs, or a comment. Unless noted, calls come from the whole dose curve; as a rule, active = well fitted curve in the direction sought with a large enough effect; inconclusive = small, poorly fitted or top-dose-only effect, or another doubt; inactive = no such curve, though single readings can be large; an effect the other way counts as inactive or inconclusive.
SMILES,FBPA coupling cs,TSHR antagonist,TCR act,TRb SRC2 PPI,TR SRC2 fluor cs,NPSR antagonist
COc1ccc2c(c1)Cc1sc(NC(=O)c3ccccc3)nc1-2,-36,n,n,n,n,n
Cc1ccc(CN2C(=O)C(=O)c3cc(Br)cc(C)c32)cc1,x,x,x,n,n,x
O=c1n(Cc2ccccc2)nc2n1-c1ccccc1OC2,x,x,x,n,10µM[quencher],x
COc1ccc(N2CCN(C(=O)C3CCN(S(=O)(=O)c4cccc5nonc45)CC3)CC2)cc1,x,x,x,n,u,x
CCOC(=O)c1cc(C)n(CC2CCC(C(=O)Nc3cc(OC)cc(OC)c3)CC2)c1C (configuration not stated),x,x,x,n,n,x
COc1cc(/C=N/NC(=O)CSc2cc(C)c(Br)cc2C)ccc1O,n,n,n,n,n,n
Fc1ccc(-c2cc(-c3ccc(F)cc3)c3c(n2)-c2cc(F)ccc2OC3)cc1,x,x,x,n,18µM[quencher],x
CCOC(=O)CSc1nc2ccc(NC(=O)c3ccccc3)cc2s1,x,x,x,n,u,x
CN(Cc1ccccc1)c1nc(-c2ccc([N+](=O)[O-])cc2)nc2ccccc12,n,n,n,n,n,u
COc1ccc(CNc2nc(-c3ccco3)nn2C(=O)CC(C)C)cc1,x,x,x,n,79µM[quencher],x
Cc1ccc2c(c1)CCCN2C(=O)Nc1ccc2c(c1)OCO2,-40,n,n,n,n,n
COc1ccc(CNC(=O)c2ccc(CSc3nc4ccncc4n3Cc3ccccc3F)cc2)cc1,x,x,x,n,n,x
CN(c1ccc(OCC(=O)OCC(=O)Nc2ccc(Br)cc2)cc1)S(=O)(=O)c1cccs1,n,n,n,n,n,n
CC1=Nc2cc(C(=O)NCCc3ccc(Cl)cc3)ccc2Sc2c(C)ccc(C)c21,x,x,x,n,n,x
CCN1CCN(C(c2cccnc2)c2c(NC(=O)c3ccco3)sc(C)c2C)CC1 (configuration not stated),x,n,n,x,x,x
Cc1ccc(C)c2[nH]c(=O)c(C(c3nnnn3CCc3ccccc3)N3CCOCC3)cc12 (configuration not stated),n,n,n,n,n,n
CCOC(=O)c1nn(-c2ccc(C)c(C)c2)c(=O)c2c(N)scc12,-49,n,x,n,n,n
COc1ccc(NC(=O)Cn2c(=O)n(-c3ccc(Cl)cc3)c(=O)c3c(C)c(C(=O)N(C)C)sc32)cc1Cl,x,x,x,n,n,x
O=C(O)c1ccccc1-c1c2cc(Br)c(=O)c(Br)c-2oc2c(Br)c(O)c(Br)cc12,n,x,x,u,28µM[fluorescent],x
COc1ccccc1N1CSC2=C(C#N)C(c3ccc(SC)cc3)CC(=O)N2C1 (configuration not stated),-38,n,n,n,n,n
c1ccc(CSc2nc3ncncc3[nH]2)cc1,n,n,n,n,n,n
CC(C)(C)C1=CC(=O)C(=O)C(C(C)(C)C)=C1,-48,n,n,n,n,u
CCCC(=O)N1CCN(c2ccc(NC(=O)c3ccc([N+](=O)[O-])o3)cc2Cl)CC1,n,n,n,n,n,4µM
CCN1/C(=N\N)c2cccc3cccc1c23,-47.0,n,n,n,n,n
CC(C)(CNC(=O)C1c2ccccc2-c2ccccc21)N1CCOCC1,n,-82,n,x,x,x
SMILES,FBPA coupling cs,TSHR antagonist,TCR act,TRb SRC2 PPI,TR SRC2 fluor cs,NPSR antagonist
COc1ccc(C2c3c(ncn(CCN4CCOCC4)c3=N)Oc3ccc4ccccc4c32)cc1OC (configuration not stated),n,n,n,n,n,1µM
CC(C)c1ccc(OCC(=O)N(c2ccccn2)C2CCCCC2)cc1,n,n,n,n,5.6µM[quencher],n
Cc1cccc(CN2CC34C=CC(CC3S2(=O)=O)O4)c1 (configuration not stated),n,x,x,n,n,x
Cc1ccc2nc(N3C(=O)C(O)=C(C(=O)c4cc5ccccc5o4)C3c3cccs3)sc2c1 (configuration not stated),n,n,n,n,n,n
C=CCNC(=S)Nc1cccc2ccccc12,-51,n,n,n,n,n
O=c1oc2ccccc2c2c1C1O[C@](c3ccsc3)(Cc3c1ccc1ccccc31)O2,n,x,x,x,x,x
Cc1ccc(C)c2[nH]c(=O)c(C(c3nnnn3Cc3ccco3)N3CCc4ccccc4C3)cc12 (configuration not stated),-34,n,n,u,n,n
Cc1c(N/N=C(\C#N)C(=O)c2ccc(Cl)cc2)c(=O)n(-c2ccccc2)n1C,n,n,n,n,n,n
Cc1ccc(C(=O)COC(=O)COc2ccccc2[N+](=O)[O-])s1,x,n,n,x,x,x
COc1ccc(-c2c(C)nn3c4c(cnc23)C(=O)CC(c2ccc(C)cc2)C4)cc1 (configuration not stated),x,x,x,n,14.1µM[quencher],x
Cc1cc(OCc2cc(C(=O)N(C)Cc3ccccn3)no2)cc(C)c1Cl,x,n,n,x,x,x
CC(C)N=c1scc(-c2ccco2)n1/N=C/c1ccc(O)c(O)c1,n,n,n,n,n,n
CC(=O)NN1C(=O)c2ccc3c4c(ccc(c24)C1=O)C(=O)N(NC(C)=O)C3=O,-32,n,x,x,x,x
Cc1cc(C)c2c(=O)cc(C(=O)Nc3ccc(S(=O)(=O)Nc4onc(C)c4C)cc3)oc2c1,x,x,x,n,126µM[quencher],x
CCOc1ccnc2c1c(=O)n(Cc1cc(OC)cc(OC)c1)c(=O)n2C,n,-140,n,x,x,x
COc1ccc(C(=NNc2ccccc2C(=O)O)c2ccc(OC)cc2)cc1,n,n,n,n,n,7.9µM
Cc1cc(C)c(S(=O)(=O)/N=C2\C=C(NS(=O)(=O)c3ccccc3)C(=O)c3ccccc32)c(C)c1,n,n,n,x,x,x
CCN1CCN(C(c2ccc(OC)cc2)c2c(O)cc(C)n(Cc3ccco3)c2=O)CC1 (configuration not stated),x,x,x,n,n,x
CCCCc1ccc(NS(=O)(=O)c2cc3c4c(c2)CC(=O)N4CCC3)cc1,x,x,x,n,n,x
O=C1c2cccc3cccc(c23)C(=O)N1/N=C/c1ccc(O)cc1O,n,n,n,n,n,n
Cc1nc2cc(-c3ccsc3-n3c(C)ccc3C)[nH]n2c(=O)c1Cl,n,n,n,n,45µM[quencher],n
Cc1ccc(-c2cc(C(=O)Nc3ccc(S(=O)(=O)Nc4cc(C)on4)cc3)c3ccccc3n2)c(C)c1,n,n,n,n,n,10µM
CCc1ccc2occ(CC(=O)Nc3c(C(=O)Nc4ccc(C)cc4)oc4ccccc34)c2c1,x,x,x,n,1122µM[quencher],x
CC1=C(C#N)C(c2ccoc2)C(C(=O)OCc2ccccc2)=C(N)S1 (configuration not stated),n,n,n,n,n,n
Cc1nc2ccccc2c(=O)n1/N=C/c1ccccc1O,n,n,n,n,n,n
